The supplement of paper PMC3545927
This is one part of the list. The hit rate among all sequences tested is not known here.

Biological target: furin, P09958
Experiment: furin cleavage Z-score vs untreated control; higher = more cleavage, active = 3.5 or more, inactive = 1 or less, 8 variable residues between constant flanks
Method in brief: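 Abundance of DNA freed from bead-bound 8-mer peptide–cDNA fusions by purified furin was measured as sequencing read counts after PCR adapter tagging. Cutting ran 7.5, 15 or 30 min in 0.01 ml of 50 mM HEPES pH 7.5 with CaCl2 and NaCl at 1:10 enzyme:substrate. The cleavage Z-score expresses these log counts against furin-free reactions after lowess adjustment and median absolute deviation scaling.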

Sequence of furin, P09958 (P09958 whole entry): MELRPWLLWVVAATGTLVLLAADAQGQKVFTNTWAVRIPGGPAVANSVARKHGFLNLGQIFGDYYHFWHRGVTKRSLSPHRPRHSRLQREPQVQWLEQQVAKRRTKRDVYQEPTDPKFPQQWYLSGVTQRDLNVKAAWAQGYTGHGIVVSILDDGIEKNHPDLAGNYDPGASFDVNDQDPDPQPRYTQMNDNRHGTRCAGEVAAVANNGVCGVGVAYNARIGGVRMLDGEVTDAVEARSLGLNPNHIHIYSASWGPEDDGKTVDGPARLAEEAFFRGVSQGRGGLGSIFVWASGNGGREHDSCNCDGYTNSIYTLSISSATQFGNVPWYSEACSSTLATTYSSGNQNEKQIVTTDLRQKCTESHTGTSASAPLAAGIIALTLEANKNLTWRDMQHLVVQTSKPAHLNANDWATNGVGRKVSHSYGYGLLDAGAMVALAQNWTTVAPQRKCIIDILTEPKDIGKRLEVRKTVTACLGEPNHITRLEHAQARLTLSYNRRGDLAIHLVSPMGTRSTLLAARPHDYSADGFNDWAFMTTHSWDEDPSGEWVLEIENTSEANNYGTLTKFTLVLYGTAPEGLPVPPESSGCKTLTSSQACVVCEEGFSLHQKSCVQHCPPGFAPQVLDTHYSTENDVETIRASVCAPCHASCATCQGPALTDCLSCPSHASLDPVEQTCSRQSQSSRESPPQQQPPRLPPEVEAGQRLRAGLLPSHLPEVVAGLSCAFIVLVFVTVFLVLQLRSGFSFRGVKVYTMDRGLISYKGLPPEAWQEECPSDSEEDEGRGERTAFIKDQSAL

Sequence	furin cleavage Z-score (7.5 min)	furin cleavage Z-score (15 min)	furin cleavage Z-score (30 min)
CATWLKAKLMAGNASASA [HC1157]	3.1	1.6	3.5 (active)
CATCGFADLMAGNASASA [HC224]	-0.244 (inactive)	-0.821 (inactive)	-0.0608 (inactive)
CANILRKARSAGNASASA [FS-366]	9.27 (active)	9.75 (active)	7.85 (active)
CANNARAARSAGNASASA [FS-1547]	5.1 (active)	5 (active)	5.02 (active)
CALWARMILMAGNASASA [HC1580]	-0.179 (inactive)	-0.799 (inactive)	-1.16 (inactive)
CATLLRAARSAGNASASA [FS-1659]	4.67 (active)	4.38 (active)	3.86 (active)
CATTPCSGQWAGNASASA [HC1922]	-0.163 (inactive)	-0.899 (inactive)	-0.665 (inactive)
CAVYTFYGMWAGNASASA [HC554]	-0.934 (inactive)	-0.697 (inactive)	-0.425 (inactive)
CASTPCSWHLAGNASASA [HC2528]	1.37	0.165 (inactive)	-0.0279 (inactive)
CASTPCSAQLAGNASASA [HC2562]	-1.59 (inactive)	0.487 (inactive)	0.259 (inactive)
CAEGEVPCHRAGNASASA [HC2456]	1.8	1.4	0.687 (inactive)
CAGLYHVTNDAGNASASA [HC260]	0.615 (inactive)	-1.34 (inactive)	-0.664 (inactive)
CATLGFGAYMAGNASASA [HC791]	0.163 (inactive)	-1.28 (inactive)	0.49 (inactive)
CARARRDPRAAGNASASA [FS-2643]	9.64 (active)	9.59 (active)	9.18 (active)
CASSSRDPRAAGNASASA [FS-1573]	-1.14 (inactive)	0.526 (inactive)	1.07
CARSRRPADTAGNASASA [FS-3210]	-0.916 (inactive)	-0.606 (inactive)	-2.54 (inactive)
CAQPARSVRLAGNASASA [FS-1389]	-0.0259 (inactive)	0.85 (inactive)	0.452 (inactive)
CAKPAKSARSAGNASASA [FS-811]	-0.364 (inactive)	-0.316 (inactive)	0.253 (inactive)
CAKSARSVRAAGNASASA [FS-1673]	6.74 (active)	6.73 (active)	7 (active)
CARSRREASGAGNASASA [FS-2311]	3.7 (active)	2.31	2.33
CARVCRCARAAGNASASA [FS-3116]	5.97 (active)	5.83 (active)	6.08 (active)
CAVQPEKGGRAGNASASA [HC1444]	-2.15 (inactive)	-2.12 (inactive)	-0.412 (inactive)
CADAMEECSQAGNASASA [HC1803]	-1.34 (inactive)	0.113 (inactive)	-0.929 (inactive)

Sequence	furin cleavage Z-score (7.5 min)	furin cleavage Z-score (15 min)	furin cleavage Z-score (30 min)
CAVVCCSMLYAGNASASA [HC2065]	-0.464 (inactive)	-0.469 (inactive)	-1.46 (inactive)
CATFPINAYTAGNASASA [HC1190]	-0.0204 (inactive)	-1.04 (inactive)	-0.568 (inactive)
CARAPRSKVPAGNASASA [FS-2251]	0.556 (inactive)	0.0997 (inactive)	1.62
CARSRRSQINAGNASASA [FS-2383]	1.8	3.75 (active)	2.57
CARSRRSYSCAGNASASA [FS-3238]	0.584 (inactive)	1.19	2.38
CARAPRDSDAAGNASASA [FS-2546]	-0.983 (inactive)	0.168 (inactive)	0.352 (inactive)
CARSRRSAFHAGNASASA [FS-2819]	8.26 (active)	9.19 (active)	8.92 (active)
CARSGRSIINAGNASASA [FS-3080]	-0.514 (inactive)	0.929 (inactive)	1.74
CARSLRSQIRAGNASASA [FS-2309]	0.116 (inactive)	-1.95 (inactive)	0.712 (inactive)
CARAPRSPRAAGNASASA [FS-3183]	9.2 (active)	8.63 (active)	8.05 (active)
CARSRRSPRAAGNASASA [FS-1794]	11.3 (active)	13.6 (active)	9.99 (active)
CATGWLAGLFAGNASASA [HC378]	1	1.08	0.703 (inactive)
CATTPCSGSCAGNASASA [HC1940]	-1.36 (inactive)	-1.27 (inactive)	-2.07 (inactive)
CAVQLINTNGAGNASASA [HC366]	0.569 (inactive)	-1.46 (inactive)	0.762 (inactive)
CARTVVLTESAGNASASA [HC1326]	0.659 (inactive)	0.273 (inactive)	-0.545 (inactive)
CATPSRAGRAAGNASASA [FS-99]	3.27	3.92 (active)	2.86
CAAASLRAFTAGNASASA [HC1537]	-0.944 (inactive)	-0.499 (inactive)	-0.478 (inactive)
CAQKLETFWAAGNASASA [HC1038]	2.24	-0.183 (inactive)	-1.19 (inactive)
CALLARGGRAAGNASASA [HC1626]	3.15	3.33	3.52 (active)
CATPSRCVRIAGNASASA [FS-203]	0.645 (inactive)	-1.67 (inactive)	-0.417 (inactive)
CAQPARIGRAAGNASASA [FS-1152]	5.34 (active)	7.28 (active)	7.16 (active)
CAQKKRGGPAAGNASASA [WN3]	0.322 (inactive)	-1.02 (inactive)	0.637 (inactive)
CATPSRMIRTAGNASASA [FS-1425]	4.04 (active)	5.44 (active)	5.33 (active)
